Measured values published in ChEMBL document CHEMBL3433997, “St. Jude Leishmania screening dataset” (2016).

Biological target: Hexose transporter 1 (Plasmodium falciparum) (UniProt O97467)
Assay: ST_JUDE_LEISH: Cytotoxicity at 2uM final concentration against transgenic Leishmania Mexicana promastigotes LmPfHT that are glucose transport deficient and complemented with the Plasmodium falciparum hexose transporter. Activity is measured by DNA content using SYBR green in vitro
Format: functional

Compound	inhibition
CC(C)c1cc(C(=O)N[C@@H](Cc2ccccc2)[C@H](O)CNC2CCCCC2)cc(N2CCCC2=O)c1	1.07%
Cc1ccc(O)cc1Nc1ccnc2ccc(C(C)(C)C)cc12	-2.63%
CC1(C)N=C(N)N=C(N)N1OCc1cc2ccccc2cc1CON1C(N)=NC(N)=NC1(C)C	1.86%
Brc1cc(Br)c2c(c1)C(NCCCNc1nc3ncccc3[nH]1)CCN2 (stereo not given)	78.5%
CCN1CCN(c2cc(C)c3cc(NC(=O)c4cccc(C(F)(F)F)c4)ccc3n2)CC1	3.29%
CN1CCC(N(Cc2ccc(N3CCN(Cc4c[nH]c5ccc(Cl)cc45)CC3)nc2)C2CC2)CC1	4.81%
Cc1cc(S(=O)(=O)N2CCCCC(c3ccc(C(F)(F)F)cc3)=N2)c(Cl)cc1Cl	4.02%
CCC(CCON1C(N)=NC(N)=NC1(C)C)c1ccc(Cl)cc1 (stereo not given)	1.03%
CS(=O)(=O)CCNCc1cccc(-c2cc3c(Nc4ccc5c(cnn5Cc5ccccc5)c4)ncnc3s2)c1	-0.73%
CN(C)CCN(C)Cc1ccc(-c2ccc3c(Nc4ccc(F)cc4Cl)ccnc3c2)o1	0.81%
COc1ccc(/N=[N+](\[O-])c2ccccc2/[N+]([O-])=N/c2ccc(OC)cc2)cc1	1.73%
O=C(Nc1ccc(OC2CCN(Cc3ccccc3)CC2)c(Cl)c1)c1ccc(F)cc1	2%
CCCCOc1cc2c(cc1OCC)C(C=Cc1ccc(Cl)cc1Cl)=NCC2	27.9%
Cc1ccccc1C1CCN(C2CCC(NC(=O)c3cc4cc(C(C)C)ccc4[nH]3)CC2)CC1 (stereo not given)	2.91%
COc1ccc(C(=O)N2CCC(CN3CCOC(c4ccccc4)(c4ccccc4)C3)CC2)cc1	2.13%
Cc1cccc2nc(-c3cccc(-c4ccc(NC(=O)c5cnccc5C(F)(F)F)cc4)c3)[nH]c12	-0.42%
CC1CN(Cc2ccc(-c3ccc(-c4nc5cc(F)ccc5[nH]4)s3)cc2)CC(C)O1 (stereo not given)	4.68%
O=S(=O)(Nc1cccc(CCN2CCC(N3CCCCC3)CC2)c1)c1ccc(Oc2ccccc2)cc1	4.71%
O=C(NC1CCN(CCCOc2ccnc3cc(Cl)ccc23)C1)c1ccc(Br)cc1 (stereo not given)	7.84%
NC(=O)c1sc(-n2cnc3ccc(OCC4CCNCC4)cc32)cc1OCc1ccccc1C(F)(F)F	-0.16%

Compound	inhibition
N#CCc1ccc(Nc2nccc(Nc3ccc(Oc4ccccc4)cc3)n2)cc1	6.97%
O=C(Nc1ccc(C(F)(F)F)cc1)c1cccc(S(=O)(=O)NC2CCN(Cc3ccccc3)C2)c1 (stereo not given)	3.64%
CCCCCN1CCCN(Cc2cccc(NC(=O)c3ccc(-c4ccccc4)cc3)c2)CC1	-0.99%
CCC1(CC)C(=O)N=C(N2CCCCC2)N(C)C1=O	14.2%
O=C(Nc1cc(F)cc(F)c1)N1CCOC(CCN2CCC3(CCc4ccccc43)CC2)(c2ccc(Cl)c(Cl)c2)C1 (stereo not given)	3.01%
NCc1ccc(CNCc2ccc(-c3ccc(-c4nc5cc(F)ccc5[nH]4)cc3)cc2)cc1	5.39%
N#Cc1cncc(-c2nc3c(N4CCC(N5CCCC5)CC4)cccc3n2CCNCc2ccccc2)c1	0.8%
CO/N=C(\C)c1ccc2c(c1)CCN(CCC1CCC(NC(=O)/C=C/c3ccc(F)cc3)CC1)CC2 (stereo not given)	3.02%
O=C(CSc1nc(-c2ccccc2Cl)ns1)Nc1cccc(Cl)c1	1.79%
N#Cc1ccc2c(c1)CCN(CCC1CCC(NC(=O)/C=C/c3cccc4cc[nH]c34)CC1)CC2 (stereo not given)	9.87%
CN1CCN(c2cc(-c3cccnc3)nc(-c3ccncc3)n2)CC1	5.65%
CCCC(=O)Nc1ccc(OCCN(Cc2ccccc2OC(F)(F)F)c2ccc(C(F)(F)F)c(C#N)c2)cc1	1.7%
CC(C)NCc1ccc(-c2cccc(-c3nc4ccccc4[nH]3)c2)cc1	11.8%
CCCCCCCCCn1c(NCc2cc(Cl)ccc2O)nc2ccccc21	1.33%
Cc1cc(NCCc2ccccc2)nc(NC(=N)Nc2cccc(Cl)c2)n1	1.42%
CS(=O)(=O)c1ccc(-c2nc(NCC3CCCCC3)cc(C(F)(F)F)n2)cc1	1.77%
Cc1cc(NCCC(=O)Nc2ccccc2)nc(NCCc2cccnc2)n1	2.33%
CCCCCCOc1ccc(C(=O)NCCCC2CCN(CCCCCNC(=O)C=Cc3ccc(Cl)c(Cl)c3)CC2)cc1	4.46%
O=C1COc2ccc3ccccc3c21	0.78%
Cc1cccc2nc(-c3ccc(-c4ccc(NC(=O)Nc5ccc(F)c(F)c5F)cc4)s3)[nH]c12	0.06%

Biological target: Glucose transporter (Leishmania mexicana) (UniProt O61059)
Assay: ST_JUDE_LEISH: Cytotoxicity at 2uM final concentration against transgenic Leishmania Mexicana promastigotes LmGT2 that are glucose transport deficient and complemented with the L. Mexicana glucose transporter 2. Activity is measured by DNA content using SYBR green in vitro
Format: functional

Compound	inhibition
CC(C)c1cc(C(=O)N[C@@H](Cc2ccccc2)[C@H](O)CNC2CCCCC2)cc(N2CCCC2=O)c1	2.18%
Cc1ccc(O)cc1Nc1ccnc2ccc(C(C)(C)C)cc12	-2.07%
CC1(C)N=C(N)N=C(N)N1OCc1cc2ccccc2cc1CON1C(N)=NC(N)=NC1(C)C	0.5%
Brc1cc(Br)c2c(c1)C(NCCCNc1nc3ncccc3[nH]1)CCN2 (stereo not given)	73.5%
CCN1CCN(c2cc(C)c3cc(NC(=O)c4cccc(C(F)(F)F)c4)ccc3n2)CC1	1.11%
CN1CCC(N(Cc2ccc(N3CCN(Cc4c[nH]c5ccc(Cl)cc45)CC3)nc2)C2CC2)CC1	10.7%
Cc1cc(S(=O)(=O)N2CCCCC(c3ccc(C(F)(F)F)cc3)=N2)c(Cl)cc1Cl	-1.4%
CCC(CCON1C(N)=NC(N)=NC1(C)C)c1ccc(Cl)cc1 (stereo not given)	2.41%
CS(=O)(=O)CCNCc1cccc(-c2cc3c(Nc4ccc5c(cnn5Cc5ccccc5)c4)ncnc3s2)c1	0.63%
CN(C)CCN(C)Cc1ccc(-c2ccc3c(Nc4ccc(F)cc4Cl)ccnc3c2)o1	-0.21%
COc1ccc(/N=[N+](\[O-])c2ccccc2/[N+]([O-])=N/c2ccc(OC)cc2)cc1	1.68%
O=C(Nc1ccc(OC2CCN(Cc3ccccc3)CC2)c(Cl)c1)c1ccc(F)cc1	1.68%
CCCCOc1cc2c(cc1OCC)C(C=Cc1ccc(Cl)cc1Cl)=NCC2	10.2%
Cc1ccccc1C1CCN(C2CCC(NC(=O)c3cc4cc(C(C)C)ccc4[nH]3)CC2)CC1 (stereo not given)	1.43%
COc1ccc(C(=O)N2CCC(CN3CCOC(c4ccccc4)(c4ccccc4)C3)CC2)cc1	2.45%
Cc1cccc2nc(-c3cccc(-c4ccc(NC(=O)c5cnccc5C(F)(F)F)cc4)c3)[nH]c12	3.44%
CC1CN(Cc2ccc(-c3ccc(-c4nc5cc(F)ccc5[nH]4)s3)cc2)CC(C)O1 (stereo not given)	3.99%
O=S(=O)(Nc1cccc(CCN2CCC(N3CCCCC3)CC2)c1)c1ccc(Oc2ccccc2)cc1	2.69%
O=C(NC1CCN(CCCOc2ccnc3cc(Cl)ccc23)C1)c1ccc(Br)cc1 (stereo not given)	7.14%
NC(=O)c1sc(-n2cnc3ccc(OCC4CCNCC4)cc32)cc1OCc1ccccc1C(F)(F)F	0.31%

Compound	inhibition
N#CCc1ccc(Nc2nccc(Nc3ccc(Oc4ccccc4)cc3)n2)cc1	1.09%
O=C(Nc1ccc(C(F)(F)F)cc1)c1cccc(S(=O)(=O)NC2CCN(Cc3ccccc3)C2)c1 (stereo not given)	3.95%
CCCCCN1CCCN(Cc2cccc(NC(=O)c3ccc(-c4ccccc4)cc3)c2)CC1	2.3%
CCC1(CC)C(=O)N=C(N2CCCCC2)N(C)C1=O	5.99%
O=C(Nc1cc(F)cc(F)c1)N1CCOC(CCN2CCC3(CCc4ccccc43)CC2)(c2ccc(Cl)c(Cl)c2)C1 (stereo not given)	1.78%
NCc1ccc(CNCc2ccc(-c3ccc(-c4nc5cc(F)ccc5[nH]4)cc3)cc2)cc1	5.05%
N#Cc1cncc(-c2nc3c(N4CCC(N5CCCC5)CC4)cccc3n2CCNCc2ccccc2)c1	3.98%
CO/N=C(\C)c1ccc2c(c1)CCN(CCC1CCC(NC(=O)/C=C/c3ccc(F)cc3)CC1)CC2 (stereo not given)	11.2%
O=C(CSc1nc(-c2ccccc2Cl)ns1)Nc1cccc(Cl)c1	0.35%
N#Cc1ccc2c(c1)CCN(CCC1CCC(NC(=O)/C=C/c3cccc4cc[nH]c34)CC1)CC2 (stereo not given)	3.01%
CN1CCN(c2cc(-c3cccnc3)nc(-c3ccncc3)n2)CC1	3.57%
CCCC(=O)Nc1ccc(OCCN(Cc2ccccc2OC(F)(F)F)c2ccc(C(F)(F)F)c(C#N)c2)cc1	2.31%
CC(C)NCc1ccc(-c2cccc(-c3nc4ccccc4[nH]3)c2)cc1	10.3%
CCCCCCCCCn1c(NCc2cc(Cl)ccc2O)nc2ccccc21	0.42%
Cc1cc(NCCc2ccccc2)nc(NC(=N)Nc2cccc(Cl)c2)n1	0.63%
CS(=O)(=O)c1ccc(-c2nc(NCC3CCCCC3)cc(C(F)(F)F)n2)cc1	0.16%
Cc1cc(NCCC(=O)Nc2ccccc2)nc(NCCc2cccnc2)n1	1.5%
CCCCCCOc1ccc(C(=O)NCCCC2CCN(CCCCCNC(=O)C=Cc3ccc(Cl)c(Cl)c3)CC2)cc1	3.91%
O=C1COc2ccc3ccccc3c21	-0.4%
Cc1cccc2nc(-c3ccc(-c4ccc(NC(=O)Nc5ccc(F)c(F)c5F)cc4)s3)[nH]c12	0.31%
